Mdm2-MdmX inh: disrupts the human Mdm2-MdmX interaction; O15151+Q00987; SaOS-2 split-luciferase Mdm2/MdmX complementation, luminescence; inhibition, % at 8 µM; 3% of 330,000 active; AID 485346;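 active means inhibition of at least 50% at 8 µM in the primary screen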
CSC inhib: cancer stem cell inhibition; 1.1% of 300,000 active; cancer stem cell-like cells viability, luminescence; inhibition, % at 7.5 µM; in the data active means inhibition above about 75%; tested in HMLE shEcad cells
MPTP inh: permeability transition pore inhibition. isolated mouse mitochondria, Ca2+ swelling absorbance, 30 min. inhibition, % at 10 µM. 1.4% of 360,000 active;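 active means inhibition of 50% or more, scaled per plate between neutral and stimulator controls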;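 further: 0% = DMSO wells given calcium and 100% = 1 mM EGTA wells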
Gli-Sufu block: Gli-Sufu pathway antagonism; inhibition, % at 5 µM; 0.74% of 340,000 active; Sufu-KO-LIGHT fibroblasts, Gli luciferase reporter luminescence;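 active means inhibition above about 55%, limit read from the data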;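 further: 0% = DMSO-treated cells and 100% = wells with medium but no cells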
NR3A LBD binder: modulators (binders) of human NR3A ligand-binding domain. NR3A LBD differential scanning fluorimetry, Tm shift; 0% = protein alone, 100% = glycine-bound protein. Tm shift relative to glycine control, % at 25 µM. 2.5% of 340,000 active;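 active means melting temperature shift of at least 10% of the positive control shift, at one fixed dose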
Beta cell apopt: beta cell apoptosis inhibition; 0.8% of 300,000 active; protection from apoptosis, % (no concentration beside the values); INS-1E cytokine-induced death, ATP luminescence, 48 h; percent of positive-control rescue, neutral wells zero;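 active means Every replicate reaches about 75%, or at least half do and their mean reaches it too, limit read from the data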;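 further: 0% = cytokine-treated negative control wells and 100% = positive control rescue; higher means more ATP so stronger rescue from cytokine killing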
Mdm2-MdmX conf: human Mdm2/MdmX binding inhibition, confirmed | shares compounds with Mdm2-MdmX inh | luminescent assay | inhibition, % at 8 µM | 55% of 10,000 active; in the data active means inhibition above about 40%
Full FLuc ctr: counter-screen for Mdm2/MdmX inhibitors: full-length luciferase; shares compounds with Mdm2-MdmX inh; SaOS-2 full-length luciferase counterscreen, luminescence; inhibition, % at 8 µM; 77% of 6,200 active;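 active means mean inhibition at 8 µM reaching about 37%, which flags the compound as non-specific, limit read from the data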;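 further: p53-null SaOS-2 cells with luciferase driven by a doxycycline-inducible promoter; compound on cells about two nights before reading with doxycycline added after day one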
Starred values were filed as active, the others as inactive; / = no result given. In the library only some 6.6% were active in any assay of this set; here they are far more common.

SMILES	Mdm2-MdmX inh	CSC inhib	MPTP inh	Gli-Sufu block	NR3A LBD binder	Beta cell apopt	Mdm2-MdmX conf	Full FLuc ctr
COc1cc(-c2cc(C(=O)NCc3ccco3)c3ccccc3n2)cc(OC)c1OC	17.2	-7.3	-1.0	5.4	7.2	/	/	/
C[C@H](NC(=O)[C@@H]1CCCN1C(=O)[C@@H]1CCCN1C(=O)OC(C)(C)C)c1ccccc1	/	/	-0.5	/	/	/	/	/
COc1ccc(Oc2ccc(/C=C/C(=O)c3cccc(OC)c3)cc2[N+](=O)[O-])cc1	96.7*	/	-1.9	32.5	-4.9	-7.4	18.6	26.2
CC(Oc1ccc(F)cc1)C(=O)Oc1ccc(N(C)S(=O)(=O)c2ccccc2)cc1 (stereo not given)	8.4	-10.0	-1.0	-1.3	3.2	0.8	/	/
CC1=CC(C)(C)Nc2ccc(OC(=O)c3ccco3)cc21	72.1*	39.1	1.0	8.8	0.4	-20.4	22.1	/
COc1ccc(C(CNC(=O)C(C)Oc2ccc(Br)cc2)N2CCCC2)cc1 (stereo not given)	17.0	0.3	-0.4	10.0	-2.1	/	/	/
COc1cccc(/C=C2\SC(=S)N(CCCC(=O)N(CCO)c3ccccc3)C2=O)c1	99.4*	20.4	-1.0	24.1	-10.6	-49.3	60.1*	15.7
O=c1c2ccccc2nc(COc2ccccc2)n1/N=C/c1ccc(O)cc1O	66.5*	67.1	2.0	0.1	2.1	87.3*	57.6*	31.0
O=C(O)c1ccc(N=C2c3ccccc3-c3ccccc32)cc1	/	/	-1.1	-11.0	2.0	/	/	/
C=CC[C@@H](CC(=O)N[C@H](CO)Cc1ccccc1)C(=O)N[C@H](COC(=O)[C@@H](CC=C)Cc1ccc(F)cc1)Cc1c[nH]c2ccccc12	81.1*	-2.4	0.4	3.4	6.8	30.4	49.4*	37.0*
Cc1nn(CCO)c2ncc(C(=O)c3cc(F)ccc3O)cc12	3.9	13.1	-1.0	-27.0	0.2	-4.5	/	/
CCOC(=O)C(C)(C)N(Cc1cccc(C)c1)S(=O)(=O)c1ccc(Cl)c([N+](=O)[O-])c1	57.5*	24.4	2.7	30.6	0.2	-9.5	16.2	/
Cc1nc2ccc(C(=O)N3CCN(Cc4ccccc4)CC3)cc2[nH]1	11.7	/	1.2	27.0	-0.8	-8.1	/	/
COc1ccc(NC(=O)C(=S)NC2CCCCC2)cc1	-182.9	4.1	0.4	-109.5	-0.3	-5.3	/	/
CCCCCC(=O)N/N=C(\C)c1ccccn1	60.5*	15.5	-3.1	-7.8	-1.1	37.0	7.7	/
Cc1ccc(CC#N)c(-c2c(CC#N)ccc(C)c2C)c1C	/	/	-1.4	/	/	/	/	/
O=c1cc(O)c2sc(Nc3ccc(F)cc3)nc2[nH]1	65.7*	10.4	-0.1	-2.6	-23.4	/	47.5*	42.5*
CC(=O)N1c2ccc(S(=O)(=O)N(C)CC(=O)Nc3cccc(C)c3)cc2CC1C (stereo not given)	35.2	-1.5	-0.2	-13.3	-0.7	-4.3	/	/
COc1ccc(-c2c[n+]3c4n2CCCCC4=C(c2ccccc2)C3)cc1	67.2*	/	8.5	14.3	1.4	/	16.8	/
Nc1c(C(=O)Nc2ccc(F)cc2)sc(=S)n1-c1ccccc1F	71.6*	0.1	-0.2	-41.4	2.7	-11.2	2.8	/
COC(=O)[C@@H]1[C@@H](C#N)C2(c3ccccc3-c3ccccc32)N(c2ccc(Cl)cc2)N1C#N	59.8*	104.8*	-4.3	11.5	-2.7	-10.1	50.2*	32.8
COC(=O)[C@]1(C)CCC[C@@]2(C)C3CC[C@@]4(C)C[C@]3(CCC21)CC(=O)N4Cc1ccc(OC)cc1 (stereo not given in full)	26.8	28.9	-0.1	13.8	0.5	16.7	/	/
Cc1onc(-c2c(Cl)cccc2Cl)c1C(=O)NCCc1ccncc1	3.9	13.5	-1.7	15.4	1.1	-6.0	/	/
CC(C)[C@H](NC(=O)c1ccccc1)C(=O)OCC(=O)c1c(N)n(C)c(=O)n(C)c1=O	9.7	-10.6	-0.9	2.9	-1.1	-3.1	/	/
CC(Oc1ccc(Br)cc1)C(=O)Nc1nc(-c2ccccn2)cs1 (stereo not given)	79.8*	89.1*	-1.4	16.7	-11.2	/	70.7*	35.4
SMILES	Mdm2-MdmX inh	CSC inhib	MPTP inh	Gli-Sufu block	NR3A LBD binder	Beta cell apopt	Mdm2-MdmX conf	Full FLuc ctr
CC1(c2ccccc2)NC(=O)N(CC(=O)N2CCN(S(=O)(=O)c3cccc([N+](=O)[O-])c3)CC2)C1=O (stereo not given)	3.8	-7.6	-0.8	-1.9	0.4	/	/	/
CCOc1ccc(NC(=O)CN(C)C(=O)C2CC(=O)N(c3cccc(SC)c3)C2)cc1OCC (stereo not given)	/	/	-1.1	-3.7	0.3	/	/	/
CC(=O)n1cc(Nc2ccccc2C(=O)O)c2ccccc21	18.5	-3.6	-4.6	1.2	1.8	-4.7	/	/
Nc1c(N(CCC2=CCCCC2)C(=O)COc2ccc(F)cc2)c(=O)[nH]c(=O)n1Cc1ccccc1	53.2*	73.8	0.1	0.4	6.2	97.0*	10.6	/
Oc1ccc(CCNc2c3ccccc3nc3ccccc23)cc1O	64.0*	76.1*	2.4	23.4	1.7	-6.2	51.2*	76.2*
COc1cc(/C=C(\C#N)c2nc3ccccc3[nH]2)cc(Br)c1OCc1ccc(F)cc1	75.0*	34.2	20.2	-7.5	-2.9	14.4	33.4	39.2*
O=C(Nc1ccc(N2CCCC2)cc1)c1cccc(-c2cc3ccccc3oc2=O)c1	-1.5	-14.3	5.2	-3.6	0.9	0.5	/	/
CCOc1ccc(C(C)=O)cc1COC(=O)CNC(=O)C12CC3CC(CC(C3)C1)C2	56.8*	6.6	-2.0	-1.1	0.6	-4.2	1.8	/
Cc1cc(NC(=O)CCC(=O)N(c2cccc(F)c2)C(C(=O)NC2CCCC2)c2ccccc2)no1 (stereo not given)	3.0	/	-2.0	5.2	-1.0	6.6	/	/
CNS(=O)(=O)c1cccc(C(=O)OCC(=O)c2ccc3[nH]c(=O)[nH]c3c2)c1	-12.8	-6.9	0.0	-13.6	0.5	2.5	/	/
O=C1Nc2cc(C(=O)NCCCN3CCOCC3)ccc2S/C1=C/c1ccccc1F	10.0	27.2	-0.2	20.2	-2.8	3.0	/	/
C(=N\Nc1ncnc2sc3c(c12)CCC3)/c1cccs1	58.1*	94.3*	0.5	/	/	95.8*	50.0*	19.1
COc1ccc(NC(=O)c2cc(-c3ccncc3)nc3ccc(Br)cc23)cc1OC	96.7*	14.5	0.2	20.1	-4.1	24.4	10.9	/
CCn1c(SCc2c(Cl)cccc2Cl)nc2nc3c(cc2c1=O)CCCC3	64.4*	30.3	-0.5	18.6	0.8	27.9	62.9*	35.8

Compound activity (PubChem BioAssay)
